# Results from PubChem BioAssay (NCI).
# The panel holds about 79,000 compounds, 15% with a hit somewhere; the sample as a whole holds those more often. The source made the active and inactive calls. Rule as the data show it: active = growth inhibition above about 70%; inactive = the rest.
# Assay: NCI Yeast Anticancer Drug Screen. Data for the mec2-1 strain (AID 157)
# Conditions: S. cerevisiae mec2-1 strain, at 50.0 µM, hits give high values
# Description: Growth inhibition of yeast strains with defined genetic alterations is measured as a screen for potential anti-cancer activity. Selected strains with alterations in DNA damage repair or cell cycle control were exposed to compounds and growth inhibition was measured relative to vehicle treated controls. The strain used in this assay is mec2-1
row,Compound,growth inhibition
1,N#CCC(=O)N/N=C/c1ccccc1,-27.1% (inactive)
2,OCC(I)CO,3.45% (inactive)
3,CCOc1c(Cc2ccccc2)c(=O)n2c3ccccc3n(CC)c2c1C#N,-6.05% (inactive)
4,Nc1cccc(C(O)c2ccccc2)c1 (stereo not given),-1.15% (inactive)
5,CCn1c(C)[n+](CCCOS(=O)(=O)[O-])c2ccccc21,-19.1% (inactive)
6,Cc1c(Cl)cccc1NC(=O)Oc1ccc(F)cc1Cl,-3.1% (inactive)
7,Oc1c(Br)cc(CN(Cc2cc(Br)c(O)c(Br)c2)C2CCCCC2)cc1Br,-6.5% (inactive)
8,CCO/N=C(/N)c1ncn(Cc2ccccc2)c1NCC(OCC)OCC,1.15% (inactive)
9,Cc1cccc2c1Oc1ccccc1C2NC(=O)OCCCl (stereo not given),13.1% (inactive)
10,O=C(c1ccccc1)c1ccc2ccccc2c1C(=O)O,9.6% (inactive)
11,CNC(=O)CCC(NC(=O)OC(C)(C)C)C(=O)NC(Cc1ccc(NC(=O)CCCCC(C)=O)cc1)C(=O)NCC(=O)NC (stereo not given),13.9% (inactive)
12,CCOC(=O)C(C#N)C1=CC(=O)C(=O)c2ccc(O)cc21 (stereo not given),-7.65% (inactive)
13,COc1ccc2nc3ccccc3c(NCCCN(C)C)c2c1[N+](=O)[O-],-19.6% (inactive)
14,CC(=N\[O-])/C(C)=N/O.CC(=N\[O-])/C(C)=N/O.CCCc1ccncc1.[Cl-].[Cl-].[Rh+3],-34% (inactive)
15,CCOC(=O)[C@H](C)OC(=O)[C@@](C)(NC(=O)c1ccccc1C(=O)OC)[C@@H]1NC=C(C(=O)OC)CS1,26.9% (inactive)
16,Cn1c(=O)[nH]c2c(-c3ccccc3)n[nH]c2c1=O,-1.65% (inactive)
17,CCOC(=O)c1ccc(NC(=O)Nc2cc(Cl)ccc2OC)cc1,46.1% (inactive)
18,CC1C(OC(=O)CCl)CCC2C1(C)CCC1C2(C)CCC2(C)C3CC(C)(C)CCC3(C)CCC12C (stereo not given),1% (inactive)
19,CC(C)OCCCN(Cn1c(=S)sc2ccccc21)Cn1c(=S)sc2ccccc21,54.6% (inactive)
20,COc1cccc(/C=C/C(=O)c2sc(C(N)=S)nc2C)c1O,1.7% (inactive)

row,Compound,growth inhibition
1,C/C(=C\c1ccccc1)C(=O)C1C(c2ccccc2)CC(=O)C(C)C1c1ccccc1 (stereo not given),-11.7% (inactive)
2,O=C(Nc1nc(=S)[nH][nH]1)C(=O)C(C(=O)c1ccc2ccccc2c1)C1OC(=O)c2ccccc21 (stereo not given),23.3% (inactive)
3,Cc1ccc([N+](=O)[O-])c2c(NCCCN(C)C)ccnc12,16.1% (inactive)
4,N#CC(c1ccccc1)c1ccccn1 (stereo not given),8.35% (inactive)
5,COC(CN1C=C(Sc2ccccc2)CC1)OC,24.2% (inactive)
6,C=CCc1cccc(CC=C)c1OCCN(CC)CC,17.1% (inactive)
7,CCCCCCCCCCCCCCCC[N+](C)(C)CC#CCCl,99.5% (active)
8,CCOC(=O)C(NC(=O)CC(C)C)(NC(C)C)C(F)(F)F (stereo not given),-2.25% (inactive)
9,O=C(Nc1cccc(C(F)(F)F)c1)c1ccco1,9.75% (inactive)
10,CCOC(=O)CC1(O)C(=O)N(Cc2ccccc2)c2ccccc21 (stereo not given),-0.15% (inactive)
11,CC(=O)OC1(C(=O)OCC2CCCO2)CCCC1 (stereo not given),5.4% (inactive)
12,CCN=C(C#N)NCC,-3.75% (inactive)
13,CCCNc1ncnc2ncn(C)c12,-1.6% (inactive)
14,CC(=O)C(CCC#N)(CCC#N)C(=O)Nc1ccccc1,10.5% (inactive)
15,CN(C)c1nc(N)c2ccc(Cl)cc2n1,10.6% (inactive)
16,NC(=S)N1CCCC1,-22.1% (inactive)
17,O=[N+]([O-])c1ccc(COP(=O)(OCc2ccc([N+](=O)[O-])cc2)OCc2ccc([N+](=O)[O-])cc2)cc1,-2.35% (inactive)
18,Cc1ccc(NC(=O)COc2cc(Cl)c(Cl)cc2Cl)c([N+](=O)[O-])c1,-4.8% (inactive)
19,CNC(=O)N(CC1CCCCC1)c1nc2c(=O)n(C)c(=O)[nH]c2s1,-5.9% (inactive)
20,Cc1ccc(NC(=O)CCc2nnc3s/c(=C\c4cccc([N+](=O)[O-])c4)c(=O)n23)cc1,-8.45% (inactive)
